Experiments:
Assay in all cases: log2 ratio of Biotin-Ahx-Ub-VS probe labelling (fragment/DMSO); higher = less target engagement (more negative = stronger competition), active = hit call of the paper (q ≤ 0.05, log2 ratio ≤ -1)
Conditions in all cases: compound concentration: 200 uM; treatment time: 3 h
ALG13 = biological target: T1, ALG13 (UniProt Q9NP73)
T1 sequence (whole entry): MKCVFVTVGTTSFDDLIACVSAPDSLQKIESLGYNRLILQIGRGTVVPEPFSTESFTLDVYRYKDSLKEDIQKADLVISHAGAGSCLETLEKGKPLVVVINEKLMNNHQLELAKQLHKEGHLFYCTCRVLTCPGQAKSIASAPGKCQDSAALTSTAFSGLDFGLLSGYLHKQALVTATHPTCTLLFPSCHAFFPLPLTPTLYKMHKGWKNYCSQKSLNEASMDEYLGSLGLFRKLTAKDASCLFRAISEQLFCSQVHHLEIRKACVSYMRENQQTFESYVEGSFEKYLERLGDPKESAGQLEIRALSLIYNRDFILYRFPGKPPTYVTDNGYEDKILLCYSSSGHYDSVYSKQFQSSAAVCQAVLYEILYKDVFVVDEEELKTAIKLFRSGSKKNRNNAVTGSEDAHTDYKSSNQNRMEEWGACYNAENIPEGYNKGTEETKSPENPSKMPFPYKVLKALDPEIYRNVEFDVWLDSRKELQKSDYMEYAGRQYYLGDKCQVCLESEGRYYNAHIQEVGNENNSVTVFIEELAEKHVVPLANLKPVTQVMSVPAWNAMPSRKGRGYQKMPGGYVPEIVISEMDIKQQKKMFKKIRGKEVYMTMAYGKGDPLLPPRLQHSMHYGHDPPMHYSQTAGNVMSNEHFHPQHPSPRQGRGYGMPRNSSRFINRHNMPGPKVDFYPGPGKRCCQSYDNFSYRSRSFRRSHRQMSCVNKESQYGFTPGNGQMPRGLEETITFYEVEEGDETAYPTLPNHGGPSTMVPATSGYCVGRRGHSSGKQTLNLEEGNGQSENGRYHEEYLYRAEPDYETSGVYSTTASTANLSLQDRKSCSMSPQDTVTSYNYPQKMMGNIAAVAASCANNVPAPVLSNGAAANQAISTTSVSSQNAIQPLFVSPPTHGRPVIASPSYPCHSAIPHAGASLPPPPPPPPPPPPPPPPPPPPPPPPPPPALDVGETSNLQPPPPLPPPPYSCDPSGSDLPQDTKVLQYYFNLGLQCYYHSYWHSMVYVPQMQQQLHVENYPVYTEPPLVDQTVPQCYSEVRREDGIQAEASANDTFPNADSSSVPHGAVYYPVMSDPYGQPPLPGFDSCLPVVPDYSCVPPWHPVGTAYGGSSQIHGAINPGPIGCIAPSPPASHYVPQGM
Summary of the method: (§1)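 Fragment (200 µM) or vehicle was incubated for 3 h with triplicate HEK293T lysate samples of 495 µg, which were then treated with Biotin-Ahx-Ub-VS at 0.5 µM final for 1 h. Labelled DUBs were enriched on NeutrAvidin, digested with LysC and trypsin, and analysed by diaPASEF LC-MS/MS. Values are average log2 fragment/vehicle ratios from an unpaired t-test on global-median-normalised Spectronaut label-free quantities, using proteins with ≥2 unique peptides.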

ATXN3 = ATXN3 (UniProt P54252)
Summary of the method: as §1

BAP1 = biological target: T2, BAP1 (UniProt Q92560)
T2 sequence (whole entry): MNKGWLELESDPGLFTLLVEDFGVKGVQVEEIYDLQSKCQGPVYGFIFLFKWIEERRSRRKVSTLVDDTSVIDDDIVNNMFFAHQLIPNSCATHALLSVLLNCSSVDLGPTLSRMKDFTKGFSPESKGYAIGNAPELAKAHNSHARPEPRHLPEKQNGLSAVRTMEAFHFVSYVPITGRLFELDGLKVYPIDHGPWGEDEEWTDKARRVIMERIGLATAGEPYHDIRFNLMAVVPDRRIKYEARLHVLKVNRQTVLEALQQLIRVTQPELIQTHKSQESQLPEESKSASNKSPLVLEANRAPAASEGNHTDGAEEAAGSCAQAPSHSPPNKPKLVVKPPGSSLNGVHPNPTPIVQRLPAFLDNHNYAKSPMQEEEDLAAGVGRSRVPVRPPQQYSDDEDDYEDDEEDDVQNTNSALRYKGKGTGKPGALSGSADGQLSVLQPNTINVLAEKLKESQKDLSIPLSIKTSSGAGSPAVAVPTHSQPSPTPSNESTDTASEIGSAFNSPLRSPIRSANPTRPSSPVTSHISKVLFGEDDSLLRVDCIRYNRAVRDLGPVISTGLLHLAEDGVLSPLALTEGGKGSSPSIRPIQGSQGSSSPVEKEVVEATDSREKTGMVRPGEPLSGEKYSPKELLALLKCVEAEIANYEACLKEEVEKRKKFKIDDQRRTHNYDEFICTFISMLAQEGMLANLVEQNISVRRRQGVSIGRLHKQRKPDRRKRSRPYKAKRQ
Summary of the method: as §1

EIF3F = EIF3F (UniProt O00303)
Summary of the method: as §1

EIF3H = EIF3H (UniProt O15372)
Summary of the method: as §1

FAM105A = biological target: T3, FAM105A (UniProt Q9NUU6)
T3 sequence (whole entry): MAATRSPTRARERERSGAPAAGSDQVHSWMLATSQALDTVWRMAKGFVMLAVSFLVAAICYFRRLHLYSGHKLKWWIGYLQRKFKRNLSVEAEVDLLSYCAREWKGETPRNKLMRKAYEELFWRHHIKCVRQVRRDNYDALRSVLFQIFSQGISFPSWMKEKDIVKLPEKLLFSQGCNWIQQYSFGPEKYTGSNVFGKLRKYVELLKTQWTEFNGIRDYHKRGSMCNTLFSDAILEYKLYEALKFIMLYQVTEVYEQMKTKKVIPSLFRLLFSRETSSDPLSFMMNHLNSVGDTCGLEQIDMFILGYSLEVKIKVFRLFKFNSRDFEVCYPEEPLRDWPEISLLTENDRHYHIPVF
Summary of the method: as §1

OTUB1 = OTUB1 (UniProt Q96FW1)
Summary of the method: as §1

OTUD4 = biological target: T4, OTUD4 (UniProt Q01804)
T4 sequence (whole entry): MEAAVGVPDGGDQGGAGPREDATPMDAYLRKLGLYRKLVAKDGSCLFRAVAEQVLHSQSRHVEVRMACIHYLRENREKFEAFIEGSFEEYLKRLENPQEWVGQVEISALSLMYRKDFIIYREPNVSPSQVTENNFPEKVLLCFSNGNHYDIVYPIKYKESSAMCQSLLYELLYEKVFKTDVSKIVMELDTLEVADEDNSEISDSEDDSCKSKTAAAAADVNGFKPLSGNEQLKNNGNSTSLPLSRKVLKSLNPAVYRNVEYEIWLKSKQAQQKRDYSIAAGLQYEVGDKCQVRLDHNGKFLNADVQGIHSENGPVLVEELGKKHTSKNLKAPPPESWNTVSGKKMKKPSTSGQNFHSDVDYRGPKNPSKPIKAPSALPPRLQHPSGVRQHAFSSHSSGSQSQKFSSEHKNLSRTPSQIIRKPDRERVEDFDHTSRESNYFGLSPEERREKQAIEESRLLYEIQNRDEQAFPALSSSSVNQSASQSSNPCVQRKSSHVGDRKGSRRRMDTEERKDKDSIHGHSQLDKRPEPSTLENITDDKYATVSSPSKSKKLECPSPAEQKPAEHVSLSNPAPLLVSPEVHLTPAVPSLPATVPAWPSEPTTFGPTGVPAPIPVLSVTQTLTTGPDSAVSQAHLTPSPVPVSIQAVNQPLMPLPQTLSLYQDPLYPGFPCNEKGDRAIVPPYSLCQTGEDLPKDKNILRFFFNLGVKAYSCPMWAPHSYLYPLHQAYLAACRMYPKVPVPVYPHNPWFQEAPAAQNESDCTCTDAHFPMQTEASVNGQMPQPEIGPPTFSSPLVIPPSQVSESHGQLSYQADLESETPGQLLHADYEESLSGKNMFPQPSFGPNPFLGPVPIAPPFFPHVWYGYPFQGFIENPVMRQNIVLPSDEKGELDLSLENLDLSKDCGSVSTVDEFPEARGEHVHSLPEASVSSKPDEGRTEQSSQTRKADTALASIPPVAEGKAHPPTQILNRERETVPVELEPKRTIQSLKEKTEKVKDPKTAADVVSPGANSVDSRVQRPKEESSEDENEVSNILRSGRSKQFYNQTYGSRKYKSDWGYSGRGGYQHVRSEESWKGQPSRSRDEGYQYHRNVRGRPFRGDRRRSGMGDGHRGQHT
Summary of the method: as §1

OTUD5 = biological target: T5, OTUD5 (UniProt Q96G74)
T5 sequence (whole entry): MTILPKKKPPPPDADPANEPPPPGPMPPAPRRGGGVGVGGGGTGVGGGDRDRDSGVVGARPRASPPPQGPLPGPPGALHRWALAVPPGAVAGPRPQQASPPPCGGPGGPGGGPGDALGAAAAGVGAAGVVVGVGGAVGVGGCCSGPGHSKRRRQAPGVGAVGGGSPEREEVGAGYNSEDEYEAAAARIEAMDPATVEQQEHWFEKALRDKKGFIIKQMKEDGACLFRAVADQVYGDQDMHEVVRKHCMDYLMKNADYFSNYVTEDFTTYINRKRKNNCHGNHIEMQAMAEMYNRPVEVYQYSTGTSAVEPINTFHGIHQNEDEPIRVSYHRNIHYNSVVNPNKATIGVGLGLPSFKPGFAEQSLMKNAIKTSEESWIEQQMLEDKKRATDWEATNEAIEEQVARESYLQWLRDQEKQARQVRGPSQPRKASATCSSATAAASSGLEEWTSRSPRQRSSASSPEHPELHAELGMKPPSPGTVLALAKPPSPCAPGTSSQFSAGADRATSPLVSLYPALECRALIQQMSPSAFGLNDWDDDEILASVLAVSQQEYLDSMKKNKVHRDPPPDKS
Summary of the method: as §1

Measured: log2 ratio of Biotin-Ahx-Ub-VS probe labelling

EIF3H, sequence (O15372 whole entry): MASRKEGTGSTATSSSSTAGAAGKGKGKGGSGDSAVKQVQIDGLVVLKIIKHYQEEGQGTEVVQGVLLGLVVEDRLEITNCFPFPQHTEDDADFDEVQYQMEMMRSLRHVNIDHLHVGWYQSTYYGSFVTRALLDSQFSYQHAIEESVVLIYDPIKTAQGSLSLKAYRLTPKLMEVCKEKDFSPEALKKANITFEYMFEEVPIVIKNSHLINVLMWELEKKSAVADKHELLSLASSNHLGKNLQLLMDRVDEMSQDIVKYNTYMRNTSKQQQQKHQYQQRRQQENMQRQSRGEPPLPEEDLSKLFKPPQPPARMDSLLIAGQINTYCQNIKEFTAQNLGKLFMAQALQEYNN
OTUB1, sequence (Q96FW1 whole entry): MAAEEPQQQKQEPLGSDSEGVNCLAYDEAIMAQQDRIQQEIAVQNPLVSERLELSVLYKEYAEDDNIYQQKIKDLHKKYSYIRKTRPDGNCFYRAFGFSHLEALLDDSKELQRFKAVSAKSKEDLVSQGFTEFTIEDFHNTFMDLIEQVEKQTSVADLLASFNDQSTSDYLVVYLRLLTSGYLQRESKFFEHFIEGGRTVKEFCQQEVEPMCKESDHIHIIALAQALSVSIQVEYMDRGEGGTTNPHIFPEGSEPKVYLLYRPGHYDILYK
ATXN3, sequence (P54252 whole entry): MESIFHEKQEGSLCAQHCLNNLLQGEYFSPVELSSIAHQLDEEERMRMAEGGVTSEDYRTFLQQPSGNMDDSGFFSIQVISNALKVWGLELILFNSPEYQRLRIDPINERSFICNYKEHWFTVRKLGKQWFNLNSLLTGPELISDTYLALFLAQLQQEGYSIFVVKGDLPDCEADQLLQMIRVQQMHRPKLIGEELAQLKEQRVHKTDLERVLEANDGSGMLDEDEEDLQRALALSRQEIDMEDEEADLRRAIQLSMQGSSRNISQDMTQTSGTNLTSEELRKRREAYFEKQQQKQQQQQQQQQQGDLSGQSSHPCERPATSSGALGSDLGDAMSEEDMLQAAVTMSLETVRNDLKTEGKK
EIF3F, sequence (O00303 whole entry): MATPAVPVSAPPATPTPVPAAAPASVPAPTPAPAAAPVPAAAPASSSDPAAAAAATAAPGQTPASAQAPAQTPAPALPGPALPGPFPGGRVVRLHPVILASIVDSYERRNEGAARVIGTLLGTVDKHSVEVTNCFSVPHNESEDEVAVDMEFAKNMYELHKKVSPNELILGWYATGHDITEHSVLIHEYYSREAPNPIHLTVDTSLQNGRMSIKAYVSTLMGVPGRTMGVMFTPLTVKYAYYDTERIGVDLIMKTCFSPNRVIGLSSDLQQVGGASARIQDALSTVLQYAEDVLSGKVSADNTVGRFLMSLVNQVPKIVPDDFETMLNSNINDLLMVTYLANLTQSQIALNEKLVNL

Cc1nc(CNC(=O)CCl)c2ccccn12.Cl
inactive: ALG13 -0.085 | ATXN3 -0.101 | BAP1 -0.847 | EIF3F -0.26 | EIF3H 0.233 | FAM105A -0.142 | OTUB1 -0.107 | OTUD4 -0.199 | OTUD5 -0.159
